# Shown are actives, neighbours in structure and some others; about 11% of the full set was active somewhere.
# JMJD2A Tudor inh = blocks the human JMJD2A Tudor domain; hit rate 4.4% among 390,000; O75164; AID 504339; Potency, µM (doses to about 114 µM), for the others: top-dose activity change, negative = inhibition, actives largely listed as inhibitors; AlphaScreen JMJD2A-Tudor / H3K4me3 peptide binding; also: % is scaled to controls: 0 for no effect and ±100 for the full control effect; nearly all actives have a fitted effect of over 50% in size
# Target sequence (O75164 whole entry, looked up, the tested form may be a part): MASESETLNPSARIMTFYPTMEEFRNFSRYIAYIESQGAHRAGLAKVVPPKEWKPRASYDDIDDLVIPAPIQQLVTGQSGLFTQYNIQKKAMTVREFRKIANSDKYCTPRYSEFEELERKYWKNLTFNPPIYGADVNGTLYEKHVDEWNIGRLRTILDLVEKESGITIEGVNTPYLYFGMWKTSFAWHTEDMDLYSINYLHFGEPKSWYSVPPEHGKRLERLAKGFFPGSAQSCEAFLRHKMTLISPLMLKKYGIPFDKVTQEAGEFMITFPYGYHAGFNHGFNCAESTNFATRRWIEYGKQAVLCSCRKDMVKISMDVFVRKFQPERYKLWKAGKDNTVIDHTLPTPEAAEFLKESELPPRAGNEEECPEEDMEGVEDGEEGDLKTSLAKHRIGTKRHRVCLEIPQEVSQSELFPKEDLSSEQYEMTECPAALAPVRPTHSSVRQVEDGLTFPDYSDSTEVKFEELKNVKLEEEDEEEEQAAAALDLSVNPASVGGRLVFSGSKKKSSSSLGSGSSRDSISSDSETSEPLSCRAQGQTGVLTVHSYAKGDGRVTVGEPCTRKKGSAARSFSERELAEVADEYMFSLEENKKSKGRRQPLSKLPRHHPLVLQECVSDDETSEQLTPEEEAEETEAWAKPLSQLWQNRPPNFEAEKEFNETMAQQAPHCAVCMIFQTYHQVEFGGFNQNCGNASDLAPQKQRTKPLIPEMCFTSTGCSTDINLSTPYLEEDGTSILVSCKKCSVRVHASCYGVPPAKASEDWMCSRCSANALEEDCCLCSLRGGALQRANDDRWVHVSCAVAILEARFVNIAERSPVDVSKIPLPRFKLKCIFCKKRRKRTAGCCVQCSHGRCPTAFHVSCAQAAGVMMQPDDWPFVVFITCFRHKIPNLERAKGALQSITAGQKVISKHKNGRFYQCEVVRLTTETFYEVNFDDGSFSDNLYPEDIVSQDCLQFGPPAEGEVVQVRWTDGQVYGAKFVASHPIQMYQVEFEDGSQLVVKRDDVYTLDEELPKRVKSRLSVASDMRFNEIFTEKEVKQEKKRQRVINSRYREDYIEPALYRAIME
# G9a inh = G9a (human) methyltransferase inhibition; Q96KQ7; G9a H3K9 monomethylation, AlphaScreen, 2 h; Potency, µM (top dose mostly 102 µM), for the others: at the highest dose activity, negative = inhibition, actives largely listed as inhibitors; hit rate 8.8% among 350,000; also: % is scaled to controls: 0 for no effect and ±100 for the full control effect; nearly all actives have a fitted effect of over 75% in size
#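 Methyltransferase reactions run at room temperature for 2 h (20 nM enzyme, 500 nM biotin-H3K9 peptide, 20 uM SAM) after a 15 min compound preincubation; product detected by AlphaScreen beads and anti-H3K9me1 antibody.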
# HP1b chromo inh = inhibitors of HP1-beta chromodomain binding to methylated histone tails; AlphaScreen HP1-beta / biotin-H3K9me3 peptide binding; hit rate 0.56% among 390,000; AID 540317; Potency, µM (highest dose often 114 µM), without a hit: at the top dose activity change, negative = inhibition, actives largely listed as inhibitors; P83916; also: nearly all actives have a fitted effect of over 70% in size
#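 Compound inhibition of the preformed complex between 50 nM HP1-beta and 50 nM biotinylated H3K9me3 peptide was read by AlphaScreen. Buffer was PBS pH 7.4 with 0.01% Tween-20. Incubations ran 30 min at room temperature, with 10 ug/mL donor/acceptor beads.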
# BAZ2B inh = blocks human BAZ2B; hit rate 4.4% among 360,000; Potency, µM (highest dose often 114 µM), for inactives: at the top dose activity change, negative = inhibition, most hits filed as inhibitors; AlphaScreen BAZ2B-H3K14Ac peptide displacement; Q9UIF8; also: % is scaled to controls: 0 for no effect and ±100 for the full control effect; nearly all actives have a fitted effect of over 60% in size
#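 AlphaScreen luminescence quantifies BAZ2B engagement of H3K14Ac peptide; the protein and biotinylated peptide are both at 50 nM final, buffer PBS pH 7.4 with 0.01% Tween-20, all steps at room temperature.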
# L3MBTL1 inh = blocks human L3MBTL1. Q9Y468. AlphaScreen L3MBTL1–H3K9me1 peptide binding. Potency, µM (series often up to 57.1 µM), for inactives: at the highest dose activity, negative = inhibition, actives largely listed as inhibitors. hit rate 0.66% among 230,000. AID 485360; also: % is scaled to controls: 0 for no effect and ±100 for the full control effect; nearly all actives have a fitted effect of over 60% in size
#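 AlphaScreen proximity signal between nickel-chelate acceptor and streptavidin donor beads (final 10 ug/mL) reports binding of 50 nM L3MBTL1 to 75 nM biotin-H3 K9me1 peptide; complex incubated with compounds 30 min at room temperature; cefsulodin titration as control.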
# An asterisk follows results filed as active; ? = inconclusive; . = not tested or not shown; [ ] = another dose, or the depositor's remark. Calls follow the shape of the dose curve; as a rule, active = well fitted inhibition curve with a large enough effect; inconclusive = small, poorly fitted or top-dose-only effect; inactive = no such curve, though single readings can be large or run the other way. Potency is read from the fitted curve at half-maximal effect.
SMILES,JMJD2A Tudor inh,G9a inh,HP1b chromo inh,BAZ2B inh,L3MBTL1 inh
Cc1ccc(NC(=O)CN2CC(C)SC2=NC2CCCCC2)cc1 (centres undefined),-3%,50µM*,3%,7%,-8%
COCCn1cnc2c1c(=O)n(Cc1ccc(C#N)cc1)c(=O)n2Cc1ccccc1,-1%,7%,9%,8%,.
Cc1ccccc1CNC(=O)C(=O)NCC(c1cccs1)S(=O)(=O)c1ccc(Cl)cc1 (centres undefined),5%,4%[59 µM],35%,-2%,.
CN1CCN(C(=O)c2cnn(-c3cccc(Cl)c3)c2C2CCN(C(=O)OC(C)(C)C)CC2)CC1,-6%,-25%[59 µM],27%,12%[57.1 µM],.
CC1=C/C(=C\C=C(C#N)C#N)N(C)c2ccccc21,-21%,-31%,14%,-33%,-12%
Cc1oc(-c2cc(F)ccc2F)nc1CN1CCN(c2cnccn2)CC1,-20%,.,26%,71µM*,-8%
Cc1[nH]c2ccccc2c1C(=O)CSc1nc2cc(S(=O)(=O)N3CCCCC3)ccc2o1,-14%[57.1 µM],-26%,29%,-5%,-6%
COCCNC(=S)NN=C1CCCCCC1,-13%,7%,6%,-22%,.
NS(=O)(=O)c1ccc(N=Nc2c(O)c(C(=O)O)cc3ccccc23)cc1,?,34%[0.501 µM],?,40µM*,-25%
Cc1c(O)c(CN2CCCC2)cc2c3c(c(=O)oc12)CCC3,-19%,-28%,-7%,?,-7%
CC(C)CCSc1nc2c(c(=O)[nH]c(=O)n2C)n1CCCc1ccccc1,-1%,40µM*,34%,7%,-95%
O=C1CC(N2CCN(c3ccccc3Cl)CC2)C(=O)N1c1ccc(F)cc1 (centres undefined),-12%,50µM*,16%,-3%,4%
COc1cc(OC)c(C=CC(=O)c2ccccc2O)c(OC)c1,?,.,28µM*,.,.
CC(=O)N1CN(Cc2ccccn2)Cc2c1sc1c2CCCC1,40µM*,?,28%,28µM*,.
Cc1nn(CC(=O)NCCc2ccc(Cl)cc2)c(=O)c2cccn12,?,-10%[59 µM],8%,-11%,.
Cc1c(Cl)cccc1Nc1n[nH]c(=S)s1,11µM*,.,50µM*,.,.
Cc1ccc(N2CC(c3nnc(NC(=O)c4ccco4)s3)CC2=O)cc1C (centres undefined),-11%,?,8%,-20%,.
COc1ccc(NC(=O)CN(C)C(=O)c2ccc(N3CCCCC3)c([N+](=O)[O-])c2)cc1,-34%,50µM*,-18%,?,-18%
Cc1cc(NC(=O)CN2C(=O)c3ccccc3S2(=O)=O)no1,-13%,25µM*,27%,-16%,.
CCN1/C(=C2\C(=O)N(C)C(=S)N2C)C=Cc2ccccc21,-35%,10µM*,?,50µM*,-13%
O=C1CC(/C=C/c2ccncc2)=Nc2ccccc2N1,-12%,40µM*,37%,-20%,.
O=C(O)c1ccc(NS(=O)(=O)c2ccc3c(c2)C2C=CCC2C(c2ccccc2F)N3)cc1 (centres undefined),?,10µM*,5%,50µM*,7.9µM*
O=C1CCCc2oc3c(c21)CCCC3,-3%,50µM*,2%,-21%,.
COc1ccc(-c2cc(C(=O)N3CCN(c4ccccc4)CC3)c3ccccc3n2)cc1OC,?,?,-11%,-36%,.
CCCCNC(=O)c1ccc(Cn2c(=S)[nH]c3c([nH]c4ccc(OC)cc43)c2=O)cc1,-32%,-19%,16%,-5%,2%
SMILES,JMJD2A Tudor inh,G9a inh,HP1b chromo inh,BAZ2B inh,L3MBTL1 inh
CCOC(=O)/C=C1\SCC(=O)N1CC(=O)NC(C)c1ccccc1 (centres undefined),-4%,20%[59 µM],36%,0%,6%
COc1ccccc1-c1sc2ccccc2c1-c1ccc(OCCN2CCOCC2)cc1,50µM*,.,-18%,.,-22%
Cc1ccc(C)c(N2CCN(C(=O)c3cc4cc5ccc(C)cc5nc4o3)CC2)c1,-24%,4%[59 µM],21%,.,.
O=[N+]([O-])c1ccc(Nc2ccc(F)cc2)cc1,-17%,9%,21%,-17%,.
O=C(CN1C(=O)CC(c2ccccc2)Sc2ccccc21)Nc1cccc(Cl)c1 (centres undefined),-12%,-3%[59 µM],14%,-3%,.
CCCC1=Nc2cc(C(=O)N3CCC(C)CC3)ccc2Sc2ccc(C)cc21,-20%,11%[59 µM],27%,12%,.

# High-throughput results deposited in PubChem by National Center for Advancing Translational Sciences (NCATS).
